Screening data deposited in PubChem BioAssay by National Center for Advancing Translational Sciences (NCATS).
TGFb inhibitor: qHTS for Inhibitors of TGF-b; HepG2 CAGA-GFP TGF-b/SMAD3 reporter, GFP fluorescence, 18 h; TGF-beta stimulated, 500 pg/mL final; Potency, µM (highest dose often 46.1 µM), actives largely listed as inhibitors; 1.2% of 410,000 active; also: nearly all actives have a fitted effect of over 65% in size
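First, reporter cells (HEPG2 CAGA-GFP) rested 2 h at 37 degrees C. Next, compounds were pinned in and TGF-beta added to 500 pg/mL final. After 18 h, GFP was imaged per cell and summed per well.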
DT40 TDP1 no CPT: qHTS for Inhibitors of human tyrosyl-DNA phosphodiesterase 1 (TDP1): qHTS in cells in absence of CPT; Potency, µM (titrated, usually from 46.2 µM), usual class: inhibitors; DT40 Tdp1-/- hTDP1 cells, no CPT, ATP luminescence, 48 h; 15% of 420,000 active; also: nearly all actives have a fitted effect of over 55% in size
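Stably hTDP1-transfected Tdp1-null chicken DT40 cells were treated with library compounds minus camptothecin and grown for at least 48 hr at 37 °C, after which cellular ATP was quantified by luminescence.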
TDP1 cell CPT: qHTS for Inhibitors of human tyrosyl-DNA phosphodiesterase 1 (TDP1): qHTS in cells in presence of CPT. chicken DT40 Tdp1-/-;hTDP1 cells + 20 nM CPT, ATP luminescence, 48 h. Potency, µM (highest dose often 46.2 µM), usual class: inhibitors. 12% of 420,000 active; also: nearly all actives have a fitted effect of over 55% in size
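Chicken DT40 Tdp1-/- cells stably complemented with human TDP1 were seeded at 400 cells/well in medium containing 20 nM camptothecin, exposed to pin-transferred compounds, and grown at 37 °C for at least 48 hr. Viability was read as ATP luminescence.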
TDP1 block: qHTS Assay for Inhibitors of Tyrosyl-DNA Phosphodiesterase (TDP1) | Tyrosyl-DNA phosphodiesterase 1 (Homo sapiens), Q9NUW8 | recombinant TDP1, AlphaScreen DNA substrate cleavage | Potency, µM (doses to about 130 µM), most hits filed as inhibitors | 0.28% of 350,000 active | AID 485290, 2010; also: nearly all actives have a fitted effect of over 40% in size
Target sequence (Q9NUW8 whole entry, looked up): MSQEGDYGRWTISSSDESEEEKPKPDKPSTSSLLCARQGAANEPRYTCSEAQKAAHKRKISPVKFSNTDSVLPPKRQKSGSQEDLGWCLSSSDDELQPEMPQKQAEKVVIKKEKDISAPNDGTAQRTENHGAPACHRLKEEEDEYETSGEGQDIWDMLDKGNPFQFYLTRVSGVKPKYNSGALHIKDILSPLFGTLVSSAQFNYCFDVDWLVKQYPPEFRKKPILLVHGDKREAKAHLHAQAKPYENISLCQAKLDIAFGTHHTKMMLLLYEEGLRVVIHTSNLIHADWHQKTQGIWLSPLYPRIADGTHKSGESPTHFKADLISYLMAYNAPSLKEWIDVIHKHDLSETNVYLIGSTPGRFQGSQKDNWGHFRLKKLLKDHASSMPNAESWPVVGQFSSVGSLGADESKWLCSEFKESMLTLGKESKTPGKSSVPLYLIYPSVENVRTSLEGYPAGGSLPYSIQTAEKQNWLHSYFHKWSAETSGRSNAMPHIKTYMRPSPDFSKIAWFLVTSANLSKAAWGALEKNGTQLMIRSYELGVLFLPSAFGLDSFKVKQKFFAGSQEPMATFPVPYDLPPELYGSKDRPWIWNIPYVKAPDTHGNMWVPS
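E. coli-derived human Tdp1, 1 nM final. Cpd preinc 15 min RT; substrate 15 nM final, 5 min RT; AS bead mix 10 ug/ml final, 10 min RT. Signal loss = tyrosine-FITC cleavage. No-enzyme wells = max signal.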
IL1B secr inh: qHTS for Inhibitors of Inflammasome Signaling: IL-1-beta AlphaLISA Primary Screen | THP-1 LPS/ATP IL-1B secretion, AlphaLISA, 16 h; active compounds read low | activity change, % at 57.5 µM | 4.7% of 360,000 active; in the data active = activity change below about -50%; inconclusive = mostly about -30% to -49%
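Secreted IL-1B measured by AlphaLISA bead assay after 16 h compound exposure of THP-1 cells; compounds (final up to 57.5 uM) added 1 h before LPS (250 ng/mL) and ATP (1.25 mM) stimulation; lower signal means less secretion.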
HepG2 viability: qHTS for Inhibitors of TGF-b: Cytotox Counterscreen; HepG2 CAGA-GFP viability, ATP luminescence, 18 h; Potency, µM (top dose mostly 46.1 µM), actives largely listed as cytotoxic; 0.76% of 410,000 active; AID 588856, 2011
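CellTiter-Glo luminescence gave cytotoxicity after 18 hours at 37 degrees C. The cells were HepG2 CAGA-GFP in 1% FBS DMEM, stimulated with 500 pg/mL TGF-beta after compound addition. %Activity was normalised to no-cell wells (complete cell-killing) and DMSO (no toxicity), and curves were fitted and classified.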
A number is an active result; - = inactive; ? = inconclusive; . = no result shown; [ ] = remark or other dose. This is a sample that favours compounds with a hit; in the whole collection about 19% have one here. Unless noted, calls follow the shape of the dose curve; as a rule, active = well fitted curve in the direction sought with a large enough effect; inconclusive = small, poorly fitted or top-dose-only effect, or another doubt; inactive = no such curve, though single readings can be large; an effect the other way counts as inactive or inconclusive.

SMILES	TGFb inhibitor	DT40 TDP1 no CPT	TDP1 cell CPT	TDP1 block	IL1B secr inh	HepG2 viability
O=Cc1cc2ccccc2nc1SCc1ccc(Cl)c(Cl)c1	-	0.92µM	1µM	-	-	-
CCOC(=O)C1(Cc2cccc(OC)c2)CCN(Cc2cccn2-c2ccccn2)CC1	3.2µM	?	-	-	-	-
CCOc1ccccc1NC(=O)CCc1c(C)nc2c3cccnc3nn2c1C	-	?	?	-	.	-
COc1ccccc1C1CC(c2ccc(F)cc2)Nc2ncnn21 (configuration not stated)	?	21µM	7.3µM	-	-	-
Cn1c(SCC(=O)NCC2CCCO2)ncc(C(=O)Nc2ccc(Cl)cc2)c1=O (configuration not stated)	-	9.2µM	7.31µM	-	-	-
COc1cccc(C(=O)NCC2(c3ccccc3)CCCC2)c1	-	15µM	?	-	?	-
Cc1ccc(-c2nc(CS(=O)CC(=O)N3CCN(c4ccccc4)CC3)c(C)o2)cc1 (configuration not stated)	?	15µM	23µM	-	-	-
O=C(CCCNC(=O)c1ccc(Cl)cc1)Nc1ccccc1C(F)(F)F	-	-	-	.	-	-
CCOc1cccc(CC(=O)Nc2ccc3nc(N4CCCCC4)cc(C)c3c2)c1OCC	-	?	21µM	-	.	-
CCCCOc1ccc(CONS(=O)(=O)c2ccc(NC(C)=O)cc2)cc1Cl	?	14.6µM	13µM	-	-103.3	-
COc1cccc(-c2nc(-c3ccccc3)c3ccc(Cl)cc3n2)c1	.	-	-	.	-	.
O=C(Nc1ccc(S(=O)(=O)N2CCCCC2)cc1)c1ccc(Cl)nc1	?	6.5µM	18µM	-	-	-
CC(C)(C)c1ccc(C(=O)N/C(=C/c2cccs2)C(=O)NCc2ccco2)cc1	-	?	?	-	-68	-
CC(Nc1nc(-c2cccnc2)nc2ccccc12)c1ccccc1 (configuration not stated)	-	?	?	.	-	-
Clc1cccc(C2Nc3cccc4cccc(c34)N2)c1	-	10µM	5.2µM	-	-	-
OCc1nc2ccccc2n1CCCCOc1ccccc1	-	?	?	.	-	-
COc1ccc(CCNC(=O)CCc2c(C)nc3c(c(C)nn3-c3ccc(C)cc3)c2C)c(OC)c1	?	?	?	-	.	-
COc1ccccc1-c1c(C)nn2c(C(F)(F)F)cc(-c3ccccc3)nc12	-	?	?	-	.	-
C=C1C(=O)C=C2CN(C(=O)c3ccccc3)[C@@](Cc3ccc(F)cc3)(C(=O)OC)[C@@H]12	1.8µM	0.052µM	0.16µM	-	-103	3.2µM
Cc1cc(C)cc(NS(=O)(=O)c2ccc3[nH]cc(C(=O)NCc4ccco4)c(=O)c3c2)c1	?	15µM	12µM	-	-56	-
COC(=O)[C@@H](Cc1c[nH]c2ccccc12)NC(=O)C1CCCN(S(=O)(=O)c2ccc(C)cc2)C1 (some centres not stated)	?	-	-	.	-	-
Cc1cccc(NC(=O)c2ccc(N3CCCCC3)c([N+](=O)[O-])c2)n1	-	13µM	?	-	-	-
CCc1ccc2[nH]c(=O)c(CN(Cc3cccnc3)Cc3nnnn3Cc3ccccc3)cc2c1	-	20µM	11.2µM	-	.	-
CCn1c(=O)c2cc(C(=O)NC(C)C)sc2c2ccccc21	-	?	?	.	-	-
CC(C)OC(=O)c1c(NC(=O)C2CC=CCC2C(=O)O)sc2c1CCCCC2 (configuration not stated)	-	-	-	.	?	-
SMILES	TGFb inhibitor	DT40 TDP1 no CPT	TDP1 cell CPT	TDP1 block	IL1B secr inh	HepG2 viability
CNC(=O)c1ccc(Nc2nnc(-c3ccc(C)c(S(=O)(=O)N4CCCCC4)c3)c3ccccc23)cc1	-	-	-	-[12.3 µM]	.	-
COc1cccc(C2C(C(=O)Nc3ccc(C)cc3C)=C(C)Nc3c(C(=O)Nc4cccc(C)c4)cnn32)c1OC (configuration not stated)	-	-	-	-	.	-
COc1ccc(NC(=O)CCc2c(C)nc3cc(-c4cccc(F)c4)nn3c2C)cc1Cl	?	13µM	16µM	-	.	-
COCCn1c(C)cc(C(=O)CN2C(=O)C(=O)N(CCC3=CCCCC3)C2=O)c1C	-	?	-	.	-	-
C=CC1=C(C(=O)O)N2C(=O)[C@@H](NC(=O)/C(=N/OCC(=O)O)c3csc(N)n3)[C@H]2SC1 (stereo in doubt)	.	-	-	.	.	.
CCc1ccc2nc(N(CCCN(C)C)C(=O)c3ccc(S(=O)(=O)N4CCCc5ccccc54)cc3)sc2c1	?	?	?	-	-98	-
COC(=O)Cc1ccc(NC(=S)N2CCN(c3cccc(O)c3)CC2)cc1	-	13µM	16.4µM	-	?	-
Cn1cccc1C(=O)N1CCN(c2cccc(C(F)(F)F)c2)CC1	-	?	?	-	-	-
Cc1cc(C(=O)Nc2c(C)nn(Cc3ccc(Cl)cc3)c2C)no1	-	-	-	-	-	-
NC(=O)CSc1oc(-c2ccc(F)cc2)nc1S(=O)(=O)c1ccccc1	-	-	-	-	-	-
Cc1cccc(CN2CCC(n3nccc3NC(=O)CCCc3ccccc3)CC2)c1	-	21µM	?	.	?	-
COc1ccc(NC(=O)CN(C)C(=O)C(Sc2ccccc2)c2ccccc2)cc1 (configuration not stated)	?	?	16µM	-	-	-
